From PubChem BioAssay (NCATS) come the findings set out here.

Inconclusive results are not listed. Activity calls are given as the source filed them. Unless noted, calls follow the shape of the dose curve; as a rule, active = well fitted curve in the direction sought with a large enough effect; inconclusive = small, poorly fitted or top-dose-only effect, or another doubt; inactive = no such curve, though single readings can be large; an effect the other way counts as inactive or inconclusive.

Test [1] in a line: qHTS to identify inhibitors of the type 1 interferon - major histocompatibility complex class I in skeletal muscle: primary screen against the NCATS Mechanism Interrogation Plate v5.0 (MIPE) Libary (AID 1347411). Also: nearly all actives have a fitted effect of over 65% in size. Also: potency is read from the fitted curve at half-maximal effect.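 As to activity change, negative = inhibition: plate controls were vehicle for no effect and reference inhibitor for full effect.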 Put shortly:
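Luminescence from CRISPR HiBit-tagged endogenous HLA-B in human myoblasts reported MHC class I level after 24 h of IFN-beta (4 ng/ml) plus compound. Compounds ran as 11-point 1:3 series, top 46 uM final.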

A short description of test [2]: Primary qHTS for inhibitors of nuclear receptor binding SET domain protein 2 (NSD2) in an isogenic RCH-ACV NSD2 p.E1099K mutant (9B) (AID 1645876). Also: nearly all actives have a fitted effect of over 70% in size. Also: potency is read from the fitted curve at half-maximal effect.
The nature of test [3]: Primary qHTS for inhibitors of nuclear receptor binding SET domain protein 2 (NSD2) in an RCH-ACV wild type WT cells (2C) (AID 1645877). Also: nearly all actives have a fitted effect of over 70% in size. Also: potency is read from the fitted curve at half-maximal effect.
The target of test [4] is Glutathione peroxidase 1 (Homo sapiens) (UniProt P07203). Description: Primary qHTS Assay for Inhibitors of Recombinant Selenoprotein Glutathione Peroxidase 1 (GPX1) (AID 1845191). Also: nearly all actives have a fitted effect of over 65% in size. Also: potency is read from the fitted curve at half-maximal effect. The method, boiled down: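 NADPH consumption tracked by fluorescence at 340/450 nm between t=0 and t=15 min, room temperature. Final mix: 10 nM GPX1, 100 nM glutathione reductase, 1 mM GSH, 0.5 mM NADPH, 0.5 mM cumene hydroperoxide, 0.01% BSA; 30 min compound–enzyme preincubation.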

Test [5] deals with Phospholipid hydroperoxide glutathione peroxidase GPX4 (Homo sapiens) (UniProt P36969). Put plainly: Primary qHTS Assay for Inhibitors of Recombinant Selenoprotein Glutathione Peroxidase 4 (GPX4) (AID 1845192). Also: nearly all actives have a fitted effect of over 65% in size. As to activity change, negative = inhibition: % is scaled to controls: 0 for no effect and ±100 for the full control effect. The following applies: outcome: dose series up to 50 µM unless noted. Put shortly: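 NADPH consumption followed by fluorescence at 340/450 nm, t=0 and after 15 min at room temperature. Reaction started with cumene hydroperoxide (0.5 mM final) after 30 min compound–GPX4 preincubation; final 200 nM GPX4, 100 nM GR, 1 mM GSH, 0.5 mM NADPH.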

Test [6] can be described thus: qHTS drug screen for cell cycle checkpoint inhibitors in PARPi-resistant BRCA-mutant ovarian cancer cell lines. (AID 1963452; calls by dose curve; also: potency is read from the fitted curve at half-maximal effect). The following applies: PEO1/OlaR viability, CellTiter-Glo luminescence, 96 h; for Z-AUC: stronger effect = lower value. The method, boiled down:
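PEO1, PEO4 and PEO1/OlaR ovarian cancer cells, 600 per well, exposed 96 h at 37C to a dilution series. Viability read by CellTiter-Glo luminescence, normalized to DMSO and empty wells; activity summarized as Z-AUC.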

Test [7] in a line: qHTS assay to identify inhibitors of the type 1 interferon - major histocompatibility complex class I in skeletal muscle: Counter screen cell viability and HiBit confirmation (AID 1347412). Also: potency is read from the fitted curve at half-maximal effect. As to activity change, negative = inhibition: % is scaled to controls: 0 for no effect and ±100 for the full control effect. As to all read-outs here: nearly all actives have a fitted effect of over 60% in size. The following applies: iHSKM muscle cells + IFN-b, HiBiT or CellTiter-Glo, 24 h; for activity change, negative = inhibition: at 45.9 µM (top of the series). The method, boiled down: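 Human myoblast knock-in line, 4.0 ng/ml IFN-beta stimulation, 24 h compound treatment. Endpoints: HiBiT lytic luminescence (HLA-B level) and CellTiter Glo (ATP). Dosing 12 concentrations, 3-fold steps, 46 uM highest final.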

Where [8] appears, read: measured here: PEO1 parental Z-AUC.

Sequence of Phospholipid hydroperoxide glutathione peroxidase GPX4 (Homo sapiens) (P36969 whole entry, looked up): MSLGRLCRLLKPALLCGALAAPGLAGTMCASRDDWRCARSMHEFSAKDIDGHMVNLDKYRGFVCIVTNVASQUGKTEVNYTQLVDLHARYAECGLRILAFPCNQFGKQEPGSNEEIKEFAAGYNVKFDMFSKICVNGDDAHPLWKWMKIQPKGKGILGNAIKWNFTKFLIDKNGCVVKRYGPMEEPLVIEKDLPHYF
Sequence of Glutathione peroxidase 1 (Homo sapiens) (P07203 whole entry, looked up): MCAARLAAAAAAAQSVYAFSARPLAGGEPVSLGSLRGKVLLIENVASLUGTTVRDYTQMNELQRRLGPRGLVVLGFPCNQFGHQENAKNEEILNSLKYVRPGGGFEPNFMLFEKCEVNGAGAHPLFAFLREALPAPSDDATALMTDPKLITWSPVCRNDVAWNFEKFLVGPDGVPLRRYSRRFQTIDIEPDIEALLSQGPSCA

For `C[C@H](CCC(=O)O)[C@H]1CC[C@H]2[C@@H]3[C@@H](O)C[C@@H]4C[C@H](O)CC[C@]4(C)[C@H]3CC[C@]12C`, the Potency entry in test [1], in test [2], in test [3], in test [4] and in test [5] was “inactive” throughout. The Z-AUC in test [6] is 0.396 (inactive); in test [6] (setting [8]) it was 1.43; in test [6] (measured here: PEO4 Z-AUC), 1.41.

With `CC[C@@]1(O)C(=O)OCc2c1cc1n(c2=O)Cc2c-1nc1cc(F)c(C)c3c1c2[C@@H](N)CC3`, the Potency in test [1] is 0.165 µM (active); in test [2], 0.0033 µM (active); in test [3], 0.0026 µM (active); in test [4], 14.5 µM (active); in test [6], 0.0087 µM (active); in test [7] (HiBiT), 0.313 µM (active). For the same compound, the Z-AUC was -3.81 in test [6] (setting [8]) and -2.97 in test [6] (measured here: PEO4 Z-AUC). Further, the activity change, negative = inhibition in test [7] (Viability) was -10.9% (inactive).

Consider `CC(=O)c1cc2c(o1)C(=O)c1ccccc1C2=O`, for which the Potency in test [1] is 0.523 µM (active); in test [2], 1.86 µM (active); in test [3], 1.32 µM (active); in test [4], 1.29 µM (active); in test [6] it was 0.549 µM (active); in test [7] (HiBiT) it was 0.249 µM (active). In addition, the Potency in test [7] (Viability) is 0.394 µM (active). Further, the Z-AUC in test [6] (setting [8]) was -1.52; in test [6] (measured here: PEO4 Z-AUC) it was -1.88.

For the compound `C[C@H]1CC2[C@@H]3CCC4=CC(=O)C=C[C@]4(C)[C@@]3(F)[C@@H](O)C[C@]2(C)[C@@]1(O)C(=O)CO` (some centres undefined), the Potency entry in test [1], in test [2], in test [4] and in test [5] was “inactive” in each case. The Potency in test [3] is 0.105 µM (active). The Z-AUC is -1.28 (inactive) in test [6], -0.45 in test [6] (setting [8]) and -0.996 in test [6] (measured here: PEO4 Z-AUC).

Regarding `Clc1cccc(-c2ccc(-c3nnc(CCCc4ccc5cccnc5n4)o3)cc2)c1`, the Potency entry in test [1], in test [2], in test [3], in test [4] and in test [5] was “inactive” each time. For the same compound, the Z-AUC was 1.61 (inactive) in test [6], 1.52 in test [6] (setting [8]) and 1.67 in test [6] (measured here: PEO4 Z-AUC).

`Cc1cccc(/C=N/Nc2cc(N3CCOCC3)nc(OCCc3ccccn3)n2)c1`: the Potency entry in test [1], in test [4] and in test [5] was “inactive” each time. The figures for the Potency in test [2] and in test [3] were 0.468 µM (active) and 0.296 µM (active), respectively. In addition, the results for the Z-AUC in test [6], in test [6] (setting [8]) and in test [6] (measured here: PEO4 Z-AUC) were 0.655 (inactive), 0.0151 and 0.106, respectively.

Take `C=CC(=O)N1CC/C(=C\c2ccc(F)c([N+](=O)[O-])c2)C(=O)/C(=C/c2ccc(F)c([N+](=O)[O-])c2)C1`: the Potency is 0.658 µM (active) in test [1]; 0.0833 µM (active) in test [2]; 0.059 µM (active) in test [3]; 0.219 µM (active) in test [6]; 0.222 µM (active) in test [7] (HiBiT). In addition, the Potency entry in test [4] and in test [5] was “inactive” each time. Moreover, the Z-AUC in test [6] (setting [8]) was -2.29; in test [6] (measured here: PEO4 Z-AUC), -2.19.

Regarding `CCC[C@H](NC(=O)/C(C#N)=C/c1cccc(Br)n1)c1ccccc1`, the Potency in test [1] is 4.15 µM (active); in test [2], 11.8 µM (active); in test [3], 13.2 µM (active); in test [7] (HiBiT) it was 6.25 µM (active). Besides, the Potency result in test [4] and in test [5] was “inactive” in each case. Moreover, the Z-AUC in test [6] was 0.211 (inactive); in test [6] (setting [8]), 0.0929; in test [6] (measured here: PEO4 Z-AUC), 0.0816.

With `COc1cc2c3c(n(CCCNCCO)c(=O)c2cc1OC)-c1cc2c(cc1C3=O)OCO2`, the Potency in test [1] was 5.87 µM (active); in test [2] it was 0.0263 µM (active); in test [3] it was 0.0295 µM (active); in test [6] it was 0.0078 µM (active). For the same compound, the values for the Z-AUC in test [6] (setting [8]) and in test [6] (measured here: PEO4 Z-AUC) were -2.45 and -1.56, respectively. Also, the activity change, negative = inhibition in test [7] (HiBiT) was -14.1% (inactive); in test [7] (Viability), -9.73% (inactive).

For `CN(Cc1ccccc1)C(=O)c1ccc(S(=O)(=O)Nc2ccccc2)cc1`, the Potency result in test [1], in test [4] and in test [5] was “inactive” in each case. The Z-AUC was -0.829 (inactive) in test [6], -0.00385 in test [6] (setting [8]) and 0.744 in test [6] (measured here: PEO4 Z-AUC).

Regarding `C[C@@H](Oc1ccc2[nH]nc(/C=C/c3cnn(CCO)c3)c2c1)c1c(Cl)cncc1Cl`, the Potency in test [1] was 0.93 µM (active); in test [2] it was 0.833 µM (active); in test [3], 0.417 µM (active); in test [7] (HiBiT), 0.557 µM (active). Also, in test [4], the Potency result is “inactive”. Further, the results for the Z-AUC in test [6], in test [6] (setting [8]) and in test [6] (measured here: PEO4 Z-AUC) were -1.01 (inactive), -0.521 and -0.403, respectively.

Consider `CCc1cnn2c(NCc3ccc[n+]([O-])c3)cc(N3CCCC[C@H]3CCO)nc12`, for which the Potency in test [1] is 0.0052 µM (active); in test [2] it was 0.0372 µM (active); in test [3] it was 0.0372 µM (active); in test [6] it was 0.245 µM (active). Further, the Potency entry in test [5] was “inactive”. The Z-AUC is -2.15 in test [6] (setting [8]) and -1.73 in test [6] (measured here: PEO4 Z-AUC). For the same compound, the activity change, negative = inhibition in test [7] (Viability) was 5.42% (inactive).

Regarding `C[C@H]1CNC(=O)c2cnn3ccc(nc23)N[C@H](C)c2cc(F)ccc2O1`, the Potency in test [1] was 1.17 µM (active); in test [2], 1.48 µM (active); in test [3], 1.18 µM (active); in test [6], 1.55 µM (active); in test [7] (HiBiT), 4.43 µM (active). The Potency entry in test [4] and in test [5] was “inactive” in each case. Moreover, the Z-AUC in test [6] (setting [8]) is -2.09; in test [6] (measured here: PEO4 Z-AUC), -2.06.

As for `Cc1ccc(-n2c(C)cc(-c3nnc4n3CCCCC4)c2C)cc1`, the Potency result in test [1], in test [4] and in test [5] was “inactive” throughout. The Potency in test [2] and in test [3] was 18.6 µM (active) each time. The Z-AUC is 1.28 (inactive) in test [6], 1.19 in test [6] (setting [8]) and 1.13 in test [6] (measured here: PEO4 Z-AUC).

In the case of `Cc1c(CN2CCN(C(=O)[C@H](C)O)CC2)sc2c(N3CCOCC3)nc(-c3cnc(N)nc3)nc12`, the Potency is 0.262 µM (active) in test [1], 0.0417 µM (active) in test [2] and 0.0742 µM (active) in test [3]. In addition, the Potency result in test [4] and in test [5] was “inactive” in each case. In addition, the Z-AUC in test [6] is 0.0318 (inactive); in test [6] (setting [8]), 0.386; in test [6] (measured here: PEO4 Z-AUC), 0.839.

For the compound `COc1cccc2c1C(=O)c1c(O)c3c(c(O)c1C2=O)C[C@@](O)(/C(CO)=N/NC(=O)CCCCCN1C(=O)C=CC1=O)C[C@@H]3O[C@H]1C[C@H](N)[C@H](O)[C@H](C)O1`, the Potency in test [1] was 3.3 µM (active); in test [2], 0.209 µM (active); in test [3], 0.132 µM (active); in test [6], 1.1 µM (active); in test [7] (HiBiT) it was 2.79 µM (active). The Potency result in test [5] was “inactive”. Also, the results for the Z-AUC in test [6] (setting [8]) and in test [6] (measured here: PEO4 Z-AUC) were -1.6 and -1.55, respectively. In addition, the activity change, negative = inhibition in test [7] (Viability) was -0.403% (inactive).

`O=C(CCCc1ccc2cccnc2n1)NCc1cc(-c2ccc(F)c(C(F)(F)F)c2)no1`: the Potency entry in test [1], in test [2], in test [3], in test [4] and in test [5] was “inactive” each time. The values for the Z-AUC in test [6], in test [6] (setting [8]) and in test [6] (measured here: PEO4 Z-AUC) were -0.51 (inactive), -0.432 and -0.394, respectively.

Turning to `O=C(O)c1ccc(O)c2ncccc12`, the Potency entry in test [1] and in test [4] was “inactive” throughout. Moreover, the Potency in test [2] was 20.9 µM (active). Besides, the Z-AUC was 1.08 (inactive) in test [6], 0.983 in test [6] (setting [8]) and 1.08 in test [6] (measured here: PEO4 Z-AUC).

On to `C[C@@]12C(=O)OC(=O)[C@]1(C)[C@H]1CC[C@@H]2O1`, for which the Potency in test [1] is 5.87 µM (active); in test [2] it was 6.61 µM (active); in test [3], 4.68 µM (active); in test [7] (HiBiT) it was 27.9 µM (active); in test [7] (Viability), 14 µM (active). Further, the Potency result in test [4] and in test [5] was “inactive” in each case. The Z-AUC in test [6] was 0.0424 (inactive); in test [6] (setting [8]), 0.505; in test [6] (measured here: PEO4 Z-AUC), 0.28.

In the case of `COc1ccc(-n2cnc3cc(C(=O)N4CCCCC4)ccc32)cc1`, the Potency result in test [1], in test [2], in test [3], in test [4] and in test [5] was “inactive” each time. Further, the Z-AUC in test [6] was 0.871 (inactive); in test [6] (setting [8]), 0.696; in test [6] (measured here: PEO4 Z-AUC), 0.92.
